NCOA2 inhibitor: human SRC2 (NCOA2) inhibition | HEK293 GAL4-SRC2 luciferase reporter, luminescence | inhibition, % at 9 µM | Q15596 | actives 0.17% (n = 370,000) | AID 651957;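 active = inhibition above the mean inhibition of all tested compounds plus 3 SD, set per campaign, cut at about 52% in these data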
Target sequence (Q15596 whole entry, looked up, the tested form may be a part): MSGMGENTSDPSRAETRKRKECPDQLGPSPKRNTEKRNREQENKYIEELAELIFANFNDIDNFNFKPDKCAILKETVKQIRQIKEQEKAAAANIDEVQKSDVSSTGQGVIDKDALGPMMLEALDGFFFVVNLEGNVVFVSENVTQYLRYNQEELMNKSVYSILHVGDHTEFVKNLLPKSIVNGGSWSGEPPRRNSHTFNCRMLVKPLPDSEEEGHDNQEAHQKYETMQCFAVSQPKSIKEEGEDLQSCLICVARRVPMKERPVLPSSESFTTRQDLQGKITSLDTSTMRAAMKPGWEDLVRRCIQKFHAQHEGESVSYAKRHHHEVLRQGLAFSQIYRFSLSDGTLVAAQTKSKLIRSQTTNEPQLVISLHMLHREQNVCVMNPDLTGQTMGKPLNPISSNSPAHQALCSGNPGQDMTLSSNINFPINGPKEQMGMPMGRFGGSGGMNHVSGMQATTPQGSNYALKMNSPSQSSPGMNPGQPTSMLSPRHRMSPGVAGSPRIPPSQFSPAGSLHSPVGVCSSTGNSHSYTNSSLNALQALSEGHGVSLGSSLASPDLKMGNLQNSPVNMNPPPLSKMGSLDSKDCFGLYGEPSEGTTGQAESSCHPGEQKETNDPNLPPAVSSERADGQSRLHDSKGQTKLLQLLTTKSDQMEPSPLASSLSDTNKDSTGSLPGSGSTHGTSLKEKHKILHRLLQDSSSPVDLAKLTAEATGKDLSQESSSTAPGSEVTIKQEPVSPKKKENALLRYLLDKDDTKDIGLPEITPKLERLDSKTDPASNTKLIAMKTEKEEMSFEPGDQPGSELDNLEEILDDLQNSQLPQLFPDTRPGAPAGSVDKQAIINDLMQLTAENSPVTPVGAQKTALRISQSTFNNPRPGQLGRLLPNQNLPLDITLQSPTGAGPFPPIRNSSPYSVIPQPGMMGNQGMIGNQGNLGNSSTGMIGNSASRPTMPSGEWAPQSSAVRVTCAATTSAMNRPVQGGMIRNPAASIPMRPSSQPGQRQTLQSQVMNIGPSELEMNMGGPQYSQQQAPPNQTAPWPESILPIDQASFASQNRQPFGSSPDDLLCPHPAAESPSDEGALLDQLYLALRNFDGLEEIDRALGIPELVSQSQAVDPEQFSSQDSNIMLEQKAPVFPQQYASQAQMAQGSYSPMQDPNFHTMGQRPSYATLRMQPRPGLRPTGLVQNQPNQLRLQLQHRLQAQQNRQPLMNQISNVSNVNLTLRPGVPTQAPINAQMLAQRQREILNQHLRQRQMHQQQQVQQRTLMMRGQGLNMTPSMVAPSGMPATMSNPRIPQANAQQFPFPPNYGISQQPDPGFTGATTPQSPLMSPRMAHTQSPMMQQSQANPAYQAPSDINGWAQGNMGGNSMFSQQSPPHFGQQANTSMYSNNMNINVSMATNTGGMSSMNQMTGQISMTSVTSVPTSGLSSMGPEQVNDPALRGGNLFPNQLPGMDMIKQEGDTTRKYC
SRC1 inh: human NCOA1 inhibition; Q15788; HEK293 GAL4-SRC1 luciferase reporter, luminescence; actives 0.12% (n = 360,000); inhibition, % at 3.6 µM;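 active = inhibition above the campaign mean plus 3 SD, with each screening campaign given its own cutoff, cut at about 60% in these data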
NR2F2 inh: inhibitors of human COUP-TFII (NR2F2); HEK293T NGFI-A luciferase reporter, luminescence; inhibition, % at 8.6 µM; actives 0.7% (n = 370,000);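 active = inhibition above a per-plate cutoff, mean inhibition of test wells between control levels plus 3 SD, cut at about 38% in these data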;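 also: cells cotransfected with COUP-TFII expression vector driving the NGFI-A reporter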
NCOA3 inh: inhibitors of human steroid receptor coactivator 3 (SRC3); inhibition, % at 3.6 µM; Q9Y6Q9; actives 0.17% (n = 360,000); HEK293 GAL4-SRC3 luciferase reporter, luminescence;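 active = inhibition above a per-campaign cutoff, the mean of all compounds plus 3 SD, cut at about 60% in these data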;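 also: higher means less SRC3-driven luciferase light from the GAL4 reporter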
LRH-1 inv ag: inverse agonists of human LRH-1 (NR5A2). O00482. HEK293T StAR-luciferase reporter, LRH-1 transfected, 24 h. inhibition, % at 3.6 µM. actives 0.13% (n = 360,000);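 active = inhibition above the mean inhibition of all tested compounds plus 3 SD, cut at about 73% in these data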
Gli-Sufu block: antagonists of Gli-Sufu signaling; AID 588413; inhibition, % at 5 µM; actives 0.74% (n = 340,000); Sufu-KO-LIGHT fibroblasts, Gli luciferase reporter luminescence;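 active = inhibition above about 55%, limit read from the data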
Gal4-VP16 ctr: counter-screen for COUP-TFII antagonists: inhibitors of VP16; shares compounds with NR2F2 inh; HEK293 Gal4-VP16 luciferase reporter, luminescence; inhibition, % at 8.5 µM; actives 25% (n = 2,500); AID 687007; in the data active = inhibition above about 13%
COUP-TFII conf: confirmation of human COUP-TFII (NR2F2) inhibitors | shares compounds with NR2F2 inh | HEK293 NGFI-A luciferase reporter, luminescence | inhibition, % at 8.5 µM | actives 45% (n = 2,500) | AID 687008;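 active = mean inhibition over three repeats above a set limit taken from the earlier primary screen, cut at about 38% in these data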
Each line names hits and unclear results; the compound was inactive in the other large screens (follow-up assays come after a bar, where shown); ! = not confirmed by another sample. Rows were chosen to be rich in hits. Some 1.2% of all compounds tested hit in one or more screens of this group.

CC(=O)c1cccc(NC(=O)c2cnn3c(C)cc(C)nc23)c1	none (no result: NCOA2 inhibitor, SRC1 inh, NCOA3 inh, LRH-1 inv ag, Gli-Sufu block)
CC1(C(=O)Nc2ccc3[nH]ncc3c2)CCN1C(=O)Cc1ccc(-c2ccccc2)cc1 (stereo not drawn)	NR2F2 inh 46.8 (no result: Gli-Sufu block) | Gal4-VP16 ctr inactive | COUP-TFII conf inactive
CCOC(=O)c1cnc(-n2nc(C)cc2C)nc1NCCc1ccccc1	NR2F2 inh 48 | Gal4-VP16 ctr inactive | COUP-TFII conf inactive
Cc1ccc(C)c(C(=O)OCC(=O)Nc2cccc(S(=O)(=O)N3CCCCC3)c2)c1	NR2F2 inh 43 (no result: Gli-Sufu block) | Gal4-VP16 ctr inactive | COUP-TFII conf inactive
CC(=O)OC1CC2C(C)(C)C(=O)C=CC2(C)C2CCC3(C)C(c4ccoc4)OC(=O)C4OC43C12C (stereo not drawn)	none (no result: Gli-Sufu block)
COc1ccc(Cl)cc1-c1cc(C(=O)Nc2ccc(C)c(NS(C)(=O)=O)c2)[nH]n1	NR2F2 inh 38 (no result: Gli-Sufu block) | Gal4-VP16 ctr inactive | COUP-TFII conf inactive
CCOC(=O)c1csc(NC(=O)CSc2nnnn2-c2ccc(OC)cc2)n1	none
COc1cccc(OCCn2cc(C(C)=O)c3ccccc32)c1	NR2F2 inh 49 | Gal4-VP16 ctr inactive | COUP-TFII conf 43
CCc1ccc(-c2nnn(CCC(=O)OC)n2)cc1	NCOA2 inhibitor 76, NR2F2 inh 57 | Gal4-VP16 ctr 60 | COUP-TFII conf 50
COCC(C)n1c(C)cc(C(=O)CSc2nnnn2C2CCCC2)c1C (stereo not drawn)	NR2F2 inh 41 | Gal4-VP16 ctr inactive | COUP-TFII conf inactive
COCCNC(=S)N(C)[C@H]1C[C@H]2c3[nH]c4cccc(-c5ccccc5)c4c3CCN2C(=O)[C@H]1[C@H](C)O	none (no result: SRC1 inh, NCOA3 inh, LRH-1 inv ag, Gli-Sufu block)
Cc1ccc(-n2nc3c(=O)n(C(C)C(=O)NCc4ccccc4Cl)nc(C)c3c2C)cc1 (stereo not drawn)	NR2F2 inh 47.5 | Gal4-VP16 ctr inactive | COUP-TFII conf 38.7
CCOc1ccc(CCNC(=O)c2ccc(Oc3ccccc3)cc2)cc1OCC	none (no result: NCOA2 inhibitor, SRC1 inh, NCOA3 inh, LRH-1 inv ag, Gli-Sufu block)
CC(C)c1[nH]nc2c1C(c1cccc(C(F)(F)F)c1)N(c1ccccc1)C2=O (stereo not drawn)	none (no result: SRC1 inh, NCOA3 inh, LRH-1 inv ag, Gli-Sufu block)
Cc1cc(Cl)c(S(=O)(=O)N2CCCC2)cc1OCC(=O)NC1CCCCC1	NR2F2 inh 62 | Gal4-VP16 ctr inactive | COUP-TFII conf inactive
COc1cccc2c1C(=O)c1c(O)c3c(c(O)c1C2=O)CC(O)(C(=O)CO)CC3OC1CC(N(C)C)C(O)C(C)O1 (stereo not drawn)	NCOA2 inhibitor 58, SRC1 inh 79, NR2F2 inh 45, NCOA3 inh 85, LRH-1 inv ag 97, Gli-Sufu block 85 | Gal4-VP16 ctr 28 | COUP-TFII conf inactive
C[C@H]1[C@@H](N(C)Cc2cccs2)CC[C@@]23CCCN2C(=O)CCC[C@@H]13	none (no result: NCOA2 inhibitor, SRC1 inh, NCOA3 inh, LRH-1 inv ag, Gli-Sufu block)
CC(=NCc1ccco1)c1c(C)[nH]n(-c2nc3ccccc3s2)c1=O	NR2F2 inh 62 | Gal4-VP16 ctr inactive | COUP-TFII conf inactive
CCOc1ccc(-n2c(SC/C=C/c3ccccc3)nnc2-c2cccs2)cc1	none (no result: SRC1 inh, NCOA3 inh, LRH-1 inv ag, Gli-Sufu block)
Cc1cc(CN(C)C(=O)c2cc(COc3ccc4ncccc4c3)on2)on1	NR2F2 inh 55 | Gal4-VP16 ctr inactive | COUP-TFII conf 43
CCCCNC(=O)C[C@H]1C[C@@]2(C(=O)OC)C(=C[C@H](C(C)(C)C)O[C@@H]2C)N(Cc2ccc3c(c2)OCO3)C1=O	none (no result: SRC1 inh, NCOA3 inh, LRH-1 inv ag, Gli-Sufu block)
COc1ccc(Br)cc1CSC(=N)N	none
CN1CCN(S(=O)(=O)c2ccc3c(c2)OCCO3)CC1	none
Cc1ccc2[nH]c(C)c(/C=C/c3cc[n+](C)cc3)c2c1	NR2F2 inh 41 | Gal4-VP16 ctr inactive | COUP-TFII conf inactive
Nc1nc2c(ncn2[C@@H]2O[C@H](C(=O)N[C@H](Cc3ccccc3)C(=O)NCc3ccc4c(c3)OCO4)[C@@H](O)[C@H]2O)c(=O)[nH]1	none (no result: SRC1 inh, NCOA3 inh, LRH-1 inv ag, Gli-Sufu block)
Cc1cc(C2=NNC(=NC3CC3)SC2)c(C)n1-c1ccccc1F	NCOA2 inhibitor 93, SRC1 inh 93, NR2F2 inh 97, NCOA3 inh 89, LRH-1 inv ag 89, Gli-Sufu block 93 | Gal4-VP16 ctr 94 | COUP-TFII conf 108
CC(=O)N1CCN(c2ccc(N3CCN(C(C)=O)[C@@H](C)C3)c(C)c2)[C@@H](C)C1	none (no result: SRC1 inh, NCOA3 inh, LRH-1 inv ag, Gli-Sufu block)
CC(C)(C)S(=O)(=O)N1C[C@@H]2CC(=O)C(CCO)=C2[C@H]1CCO	none (no result: SRC1 inh, NCOA3 inh, LRH-1 inv ag, Gli-Sufu block)
COc1ccc(Cl)c(-c2cc(C(=O)Nc3ccc(C)c(NS(C)(=O)=O)c3)[nH]n2)c1	none (no result: Gli-Sufu block)
CN(Cc1ccc(Cl)cc1Cl)C(=O)c1cccc(S(=O)(=O)N2CCN(c3ccccc3)CC2)c1	none
O=C(Nc1ccc(-c2nc3ccccc3o2)cc1)c1ccc2c(c1)OCO2	none
Nc1ccc(Nc2nc(-c3cc4ccccc4oc3=O)cs2)cc1	none
CC(C)(C)c1ccc(C(=O)O/N=C(\N)c2ccccc2)cc1	NCOA2 inhibitor 80.2, SRC1 inh 82.3, NR2F2 inh 86.1, NCOA3 inh 82.0, Gli-Sufu block 88.9 | Gal4-VP16 ctr 66.5 | COUP-TFII conf 90.7
Cc1[nH]c2ccccc2c1CC(=O)Nc1ccc(N(C)c2cccnc2)c(-c2ccc(F)c(F)c2)c1	none (no result: SRC1 inh, NCOA3 inh, LRH-1 inv ag, Gli-Sufu block)
O=C(C1CCN(c2ncnc3c2sc2cccc(F)c23)CC1)N1CCN(Cc2ccccc2)CC1	none (no result: SRC1 inh, NCOA3 inh, LRH-1 inv ag, Gli-Sufu block)
CCNC(=S)N1C2CCC1CC(NC(=O)Nc1ccc(C(=O)OCC)cc1)C2 (stereo not drawn)	none
COc1ccc(-[n+]2c(C)cc(/C=C3\Sc4ccccc4N3C)cc2C)cc1	SRC1 inh 71, NR2F2 inh 82, NCOA3 inh 75, LRH-1 inv ag 98 (no result: Gli-Sufu block) | Gal4-VP16 ctr inactive | COUP-TFII conf 67
COc1ccc(C(=O)c2ccccc2)c2c(O)ccc(C(=O)c3ccccc3)c12	NR2F2 inh 43.5 | Gal4-VP16 ctr inactive | COUP-TFII conf 62.6
CC(=O)C(C(C)=O)c1c(Cl)c(O)c(O)c2c(C(=O)c3ccccc3)coc12	NR2F2 inh 67.5 | Gal4-VP16 ctr 14.1 | COUP-TFII conf 59.9
O=C(Nc1cccc(S(=O)(=O)N2CCOCC2)c1)c1ccc2c(=O)n3c(nc2c1)CCCCC3	NR2F2 inh 39 | Gal4-VP16 ctr inactive | COUP-TFII conf inactive
CCCC(C)C(=O)Nc1nc(C)c(-c2csc(Nc3ccccc3OC)n2)s1 (stereo not drawn)	none
Nc1ccc(-c2cc3ccccc3c(=O)o2)cc1	NCOA2 inhibitor 74, NR2F2 inh 73 | Gal4-VP16 ctr 42 | COUP-TFII conf inactive
O=C(CSc1nnc(-c2cccnc2)s1)Nc1ccnc2ccccc12	NR2F2 inh 65.3 | Gal4-VP16 ctr inactive | COUP-TFII conf 62.4
COc1ccc(NC(=O)CCOc2cc(C)ccc2C)cc1S(=O)(=O)N1CCCCC1	NR2F2 inh 41 | Gal4-VP16 ctr inactive | COUP-TFII conf inactive
CC(C)(C)c1ccc(C(=O)NCCOc2ccccc2)cc1	none

Assay outcomes (PubChem)
